Reference: PubChem BioAssay (Tox21)
Records with an inconclusive call do not appear. Active and inactive are the calls of the source. Unless noted, calls come from the whole dose curve.

Assays:
[1] = qHTS assay to identify small molecule agonists of the sonic hedgehog signaling (Shh) pathway (AID 1259368); details: NIH/3T3 Gli1-Luc reporter, luciferase, 24 h; series mostly up to 92.4 µM; note: nearly all actives have a fitted effect of over 15% in size; note: potency is the fitted concentration of half-maximal effect
How it was run: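 Luminescent signal was taken as a measure of Gli1-controlled luciferase expression in stably transfected NIH/3T3-derived cells that had been treated for 24 hr with compounds delivered in DMSO.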

[2] = qHTS assay to identify small molecule antagonists of the sonic hedgehog signaling (Shh) pathway (AID 1259369); details: NIH/3T3 Gli1-Luc reporter, Shh antagonist, luminescence 24 h; series mostly up to 92.4 µM; note: nearly all actives have a fitted effect of over 45% in size; note: potency is the fitted concentration of half-maximal effect
How it was run: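 Screening used 3T3Gli1-Luc cells at 2,000 per well, compounds delivered in DMSO, and conditioned medium as agonist stimulus; plates incubated 24hr at 37 C and 5% CO2 before a 30min luciferase step.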

[3] = biological target: Estrogen receptor beta (Homo sapiens) (UniProt Q92731); assay: qHTS assay to identify small molecule agonists of the estrogen receptor beta (ER-beta) signaling pathway (AID 1259377; active = well fitted activation curve with a large enough effect in the signal ratio in the repeat runs, not every such curve was filed as active; the % refers to the signal ratio); details: ER-beta-UAS-bla HEK293T, beta-lactamase FRET ratio, 16 h; series mostly up to 92.4 µM
Chain of Estrogen receptor beta (Homo sapiens) (Q92731 whole entry, looked up): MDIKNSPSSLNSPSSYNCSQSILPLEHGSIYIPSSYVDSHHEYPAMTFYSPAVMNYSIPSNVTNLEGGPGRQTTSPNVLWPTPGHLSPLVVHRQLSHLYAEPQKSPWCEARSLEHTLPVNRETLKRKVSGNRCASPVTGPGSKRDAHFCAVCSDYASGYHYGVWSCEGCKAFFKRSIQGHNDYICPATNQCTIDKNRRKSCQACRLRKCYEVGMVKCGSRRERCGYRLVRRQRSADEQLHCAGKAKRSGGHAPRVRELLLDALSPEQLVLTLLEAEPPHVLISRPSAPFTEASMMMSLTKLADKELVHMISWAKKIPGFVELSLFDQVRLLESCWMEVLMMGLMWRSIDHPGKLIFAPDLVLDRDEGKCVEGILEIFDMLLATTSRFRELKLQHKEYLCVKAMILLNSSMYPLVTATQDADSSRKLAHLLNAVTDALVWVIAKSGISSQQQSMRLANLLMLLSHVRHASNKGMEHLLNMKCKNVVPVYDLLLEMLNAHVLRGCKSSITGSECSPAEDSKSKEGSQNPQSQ
How it was run: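 ER-beta-UAS-bla HEK293T (GripTite) cells carrying a UAS-driven beta-lactamase reporter, in medium with 2% charcoal-stripped FBS, were exposed to compounds for 16 hr at 37C; LiveBLAzer B/G FRET substrate was then added and fluorescence read after 2 hours at room temperature.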

[4] = biological target: Estrogen receptor beta (Homo sapiens) (UniProt Q92731); assay: qHTS assay to identify small molecule antagonists of the estrogen receptor beta (ER-beta) signaling pathway (AID 1259378; active = well fitted inhibition curve with a large enough effect in the signal ratio in the repeat runs, not every such curve was filed as active; the % refers to the signal ratio; note: potency is the fitted concentration of half-maximal effect); details: ER-beta-UAS-bla HEK293T, beta-lactamase FRET ratio, 16 h; series mostly up to 92.4 µM
How it was run: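 ER-beta-UAS-bla HEK293T cells in 2% charcoal-stripped FBS medium treated with compound plus 1nM final 17-beta-estradiol for 16 hr at 37C. Beta-lactamase reporter read by FRET substrate fluorescence after 2 hours at room temperature.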

[5] = qHTS assay to identify small molecule agonists of the androgen receptor (AR) signaling pathway in the presence of an antagonist - cell viability counter screen (AID 1259379; active = well fitted curve in the direction sought with a large enough effect in the repeat runs; an effect the other way counts as inactive or inconclusive; note: nearly all actives have a fitted effect of over 25% in size; note: potency is the fitted concentration of half-maximal effect); details: MDA-kb2 viability, CellTiter-Fluor, 16 h; series mostly up to 92.4 µM
How it was run: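 In MDA-kb2 cells (human breast carcinoma, MMTV-luciferase), compounds at 15 concentrations plus 3.0uM nilutamide; 16 hr, 37C, 0% CO2; CellTiter-Fluor fluorescence read for viability.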

[6] = qHTS assay to identify small molecule agonists of the estrogen receptor beta (ER-beta) signaling pathway - cell viability counter screen (AID 1259380; active = well fitted curve in the direction sought with a large enough effect in the repeat runs; an effect the other way counts as inactive or inconclusive; note: nearly all actives have a fitted effect of over 30% in size; note: potency is the fitted concentration of half-maximal effect); details: ER-beta-bla HEK293T viability, CellTiter-Glo luminescence, 16 h; series mostly up to 92.4 µM
How it was run: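 Viability of ER-beta-UAS-bla HEK293T cells was determined by CellTiter-Glo luminescence following 16 hr treatment with test compounds at 37C.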

[7] = qHTS assay to identify small molecule antagonists of the estrogen receptor beta (ER-beta) signaling pathway - cell viability counter screen (AID 1259382; active = well fitted curve in the direction sought with a large enough effect in the repeat runs; an effect the other way counts as inactive or inconclusive; note: nearly all actives have a fitted effect of over 55% in size; note: potency is the fitted concentration of half-maximal effect); details: ER-beta-UAS-bla HEK293T viability, CellTiter-Glo luminescence, 16 h; series mostly up to 92.4 µM
How it was run: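 Tox21 10K library tested in qHTS format on ER-beta-bla HEK293T cells stimulated with 1nM E2; 16 hr treatment at 37C. Same-well CellTiter-Glo luminescence served as the cell viability measure.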

[8] = qHTS assay to identify small molecule agonists or antagonists of the thyroid stimulating hormone receptor (TSHR) signaling pathway - wild type cell line counter screen (AID 1259384); details: HEK293 wild type, cAMP HTRF counter-screen, active compounds read high; series mostly up to 92.4 µM
How it was run: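 Wild-type Hek293 cells, 800/well, 18 h at 37C, then compound with Ro20-1724 for 30 min RT. cAMP by HTRF (cAMP-d2/anti-cAMP cryptate), 1 h RT, fluorescence read. 15 concentrations, triplicates.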

[9] = biological target: Estrogen receptor (Homo sapiens) (UniProt P03372); assay: qHTS assay to identify small molecule agonists of the estrogen receptor alpha (ER-alpha) signaling pathway in the presence of an antagonist (AID 1259383); details: VM7Luc4E2 cells, ERE-luciferase, +ICI-182,780, 22 h; series mostly up to 92.4 µM; note: top concentration of the series differs between compounds; nearly all actives have a fitted effect of over 15% in size
Chain of Estrogen receptor (Homo sapiens) (P03372 whole entry, looked up): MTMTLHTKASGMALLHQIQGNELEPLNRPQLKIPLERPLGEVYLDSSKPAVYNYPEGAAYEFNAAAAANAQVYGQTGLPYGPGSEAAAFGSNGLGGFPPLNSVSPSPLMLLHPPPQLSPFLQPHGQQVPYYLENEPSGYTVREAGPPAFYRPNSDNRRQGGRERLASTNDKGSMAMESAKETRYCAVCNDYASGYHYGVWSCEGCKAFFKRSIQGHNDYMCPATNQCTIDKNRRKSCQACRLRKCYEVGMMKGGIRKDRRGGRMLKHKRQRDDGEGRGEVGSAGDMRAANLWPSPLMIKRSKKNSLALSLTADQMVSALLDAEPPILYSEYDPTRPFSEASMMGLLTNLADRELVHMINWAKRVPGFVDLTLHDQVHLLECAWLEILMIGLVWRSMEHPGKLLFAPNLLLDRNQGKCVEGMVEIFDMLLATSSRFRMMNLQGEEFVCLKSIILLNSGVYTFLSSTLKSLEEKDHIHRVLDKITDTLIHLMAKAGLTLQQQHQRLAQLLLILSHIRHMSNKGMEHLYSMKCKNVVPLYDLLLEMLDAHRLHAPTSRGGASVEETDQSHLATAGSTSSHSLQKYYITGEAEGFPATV
How it was run: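 In VM7Luc4E2 cells, 4,000 per well, compounds at 15 concentrations were co-incubated 22hr at 37C with 10.0nM final ICI-182,780. Luminescence from the stably transfected 4×ERE-luciferase reporter was recorded 30min after ONE-Glo addition.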

[10] = biological target: Androgen receptor (Homo sapiens) (UniProt P10275); assay: qHTS assay to identify small molecule agonists of the androgen receptor (AR) signaling pathway in the presence of an antagonist (AID 1259381); details: MDA-kb2 MMTV-luciferase, AR agonist + nilutamide, 16 h; series mostly up to 92.4 µM; note: nearly all actives have a fitted effect of over 15% in size
Chain of Androgen receptor (Homo sapiens) (P10275 whole entry, looked up): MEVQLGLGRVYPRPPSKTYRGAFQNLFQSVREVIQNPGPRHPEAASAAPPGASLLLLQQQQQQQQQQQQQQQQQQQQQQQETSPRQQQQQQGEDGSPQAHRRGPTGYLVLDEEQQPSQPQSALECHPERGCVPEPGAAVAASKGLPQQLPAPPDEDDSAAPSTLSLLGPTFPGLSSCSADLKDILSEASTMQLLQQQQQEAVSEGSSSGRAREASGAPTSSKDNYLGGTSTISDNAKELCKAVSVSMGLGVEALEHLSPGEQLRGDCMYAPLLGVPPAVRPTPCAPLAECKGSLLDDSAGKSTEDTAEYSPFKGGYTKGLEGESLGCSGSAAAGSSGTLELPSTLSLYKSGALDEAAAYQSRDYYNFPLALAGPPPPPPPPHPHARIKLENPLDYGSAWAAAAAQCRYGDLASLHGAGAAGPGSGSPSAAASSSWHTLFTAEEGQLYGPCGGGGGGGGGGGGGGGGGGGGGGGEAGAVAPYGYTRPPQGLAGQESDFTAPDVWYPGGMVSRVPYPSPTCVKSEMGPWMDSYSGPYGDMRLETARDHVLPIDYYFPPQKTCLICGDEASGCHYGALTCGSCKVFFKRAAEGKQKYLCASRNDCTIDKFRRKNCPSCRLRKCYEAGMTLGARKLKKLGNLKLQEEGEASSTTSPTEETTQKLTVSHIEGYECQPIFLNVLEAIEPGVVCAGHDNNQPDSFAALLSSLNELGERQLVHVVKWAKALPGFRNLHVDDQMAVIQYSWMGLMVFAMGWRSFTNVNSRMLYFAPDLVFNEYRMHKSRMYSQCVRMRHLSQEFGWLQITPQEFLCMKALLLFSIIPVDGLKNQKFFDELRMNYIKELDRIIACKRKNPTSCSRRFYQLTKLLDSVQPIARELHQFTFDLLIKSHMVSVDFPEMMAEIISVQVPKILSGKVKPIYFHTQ
How it was run: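 Here, 15-concentration compound series were pin-transferred onto MDA-kb2 MMTV-luciferase cells already dosed with nilutamide (3.0uM final). After 16hr at 37C, ONE-Glo was added and luminescence read 30min later at room temperature.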

Measured: Potency

CC(=O)OCC[N+](C)(C)C
not listed: [9] | [10]
inactive: all other assays above

CC(=O)c1cc2ccccc2s1
not listed: [7] | [10]
inactive: all other assays above

CN1C(C(=O)Nc2ccccn2)=C(O)c2sccc2S1(=O)=O
not listed: [8] | [9] | [10]
inactive: all other assays above

O=C(CCCN1CC=C(n2c(=O)[nH]c3ccccc32)CC1)c1ccc(F)cc1
active: [6] 13.3 µM
not listed: [7] | [10]
inactive: all other assays above

CCC(C)COC(=O)CC(C)C (stereo not drawn)
active: [6] 30.6 µM
not listed: [7] | [9] | [10]
inactive: all other assays above

COC(=O)CCS
not listed: [7] | [9] | [10]
inactive: all other assays above

CC(O)c1ccccc1 (stereo not drawn)
not listed: [7] | [10]
inactive: all other assays above

Cc1c(C)c2c(c(C)c1OC(=O)CCC(=O)OCCO)CC[C@@](C)(CCC[C@H](C)CCC[C@H](C)CCCC(C)C)O2
active: [4] 13.3 µM
not listed: [6] | [7] | [10]
inactive: all other assays above

O=C(Cn1ccnc1[N+](=O)[O-])NCCO
not listed: [9]
inactive: all other assays above

Nc1cccc2c1CN(C1CCC(=O)NC1=O)C2=O (stereo not drawn)
not listed: [10]
inactive: all other assays above

C=CC(C)(CCC=C(C)C)OC(=O)CC(C)C (stereo not drawn)
not listed: [7] | [10]
inactive: all other assays above

CCCCCCCCN
not listed: [7] | [9] | [10]
inactive: all other assays above

Clc1ccc(Nc2nnc(Cc3ccncc3)c3ccccc23)cc1
active: [2] 1.19 µM | [4] 13.3 µM
not listed: [6] | [10]
inactive: all other assays above

CC(=O)Nc1cc(S(=O)(=O)O)cc2cc(S(=O)(=O)O)c(N=Nc3ccccc3)c(O)c12
active: [5] 27.3 µM
not listed: [8] | [9] | [10]
inactive: all other assays above

CO/N=C(/C(=O)N[C@@H]1C(=O)N2C(C(=O)O)=C(COC(N)=O)CS[C@H]12)c1ccco1
not listed: [9] | [10]
inactive: all other assays above

O=C1CCCCCCCCCCOCCCCO1
not listed: [7] | [9] | [10]
inactive: all other assays above

c1csc(SSc2cccs2)c1
active: [2] 13.7 µM | [6] 13.7 µM
inactive: [1] | [3] | [8]

CN1CCCC(CC2c3ccccc3Sc3ccccc32)C1 (stereo not drawn)
inactive: [1] | [9] | [8]
active: [2] 6.68 µM | [4] 13.3 µM | [6] 18.8 µM | [7] 11.9 µM

CCCCN1CCCC1C(=O)Nc1c(C)cc(C)cc1C (stereo not drawn)
not listed: [4] | [10]
inactive: all other assays above

CCCCCC[C@@H](O)C/C=C\CCCCCCCC(=O)O
inactive: [1] | [2] | [3] | [8]

CC(C)(C)C(=O)C(=O)O
not listed: [5] | [8] | [10]
inactive: all other assays above

Oc1cc2c(cc1O)[C@H]1c3ccc(O)c(O)c3OC[C@@]1(O)C2
active: [2] 17.4 µM | [5] 61.9 µM
inactive: [1] | [3] | [6]

CCC1CO1 (stereo not drawn)
not listed: [3] | [9] | [10]
inactive: all other assays above

CC1(C)[C@H](C(=O)O)N2C(=O)C[C@H]2S1(=O)=O
inactive: [1] | [2] | [5] | [6] | [9]
active: [4] 11.9 µM

CCCCN(CCN(CCCC)C(=O)N1CCOCC1)C(=O)N1CCOCC1
active: [2] 13.3 µM
not listed: [4]
inactive: all other assays above

Nc1ccc(N=Nc2ccccc2)c(N)c1
active: [1] 1.34 µM | [5] 26.7 µM | [6] 26.7 µM
inactive: [2]

CC(C)=CCC1C(=O)N(c2ccccc2)N(c2ccccc2)C1=O
not listed: [4] | [10]
inactive: all other assays above

O=C1c2ccccc2C(=O)C1c1nc2ccccc2c(Br)c1O
inactive: [1] | [2] | [4] | [6] | [8]
